Reference: the supplement of paper PMC10338343
± gives the standard deviation.

tested on: MILI (PIWIL2) piRISC loaded with piRNA #1 (26 nt); assay: pre-steady-state target cleavage rate (min^-1); guide: piRNA #1 5'p-UGAGGUAGUAGGUUGUAUAGUAUCCA; MIWI and MILI are mouse PIWI proteins and EfPiwi is from a freshwater sponge; tags in brackets are library labels; higher = faster piRNA-guided slicing of the target; settings: auxiliary factor: 500 nM mouse GTSF1
Method in brief: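 For Cleave-'n-Seq, a transcribed, DNA-blocked target RNA library […] met 1 nM active affinity-purified piRISC with one synthetic guide at 33 °C for 0–8 or 0–960 min in HEPES–potassium acetate buffer, with or without 500 nM GTSF1 partner protein. Uncleaved targets were sequenced and normalised to depth and weakly complementary targets, with three trials pooled and k3 capped at 0.0001 min^-1. A burst-and-steady-state fit supplied the pre-steady-state cleavage rate.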
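Note: 1 nM active piRISC with 0.1 nM target library at 33 °C single turnover.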

Sequence | pre-steady-state target cleavage rate
GGAGUGGAAUGUAUACAACCUACUACCUCA | 0.0864 ± 0.0076
GGAGACCUAUGUAUACUUGCUACUACCUCA | 0.00505 ± 0.0014
GGAGACCUAUGUAUACUACCUACAACCUCA | 0.0574 ± 0.0091
GGAGACCUUACUAAACAACGUACUACCUCA | 0.015 ± 0.0024
GGAGACCUUACUAUACAACCUACUAGCUGA | 0.00949 ± 0.0037
GGAGACCUAACUAUACAACCUAACUACCUCA | 0.00748 ± 0.0037
GGAGACCUAUGUAUAUAACCUACUACCUCA | 0.0579 ± 0.0076
GGAGACCUAUGUAUACAUCCUACUACCUCA | 0.124 ± 0.012
GGAGACCUUACUAUUCAACCUACUUCCUCA | 0.0623 ± 0.013
GGAGAGGAUUCUAUACAACCUACUACGUCA | 0.0519 ± 0.0081
GGAGAGGAUACUAUACAACCUACUAACUCA | 0.0462 ± 0.014
GGAGACGAUAGUAUACAAGCUACUACCUCA | 0.176 ± 0.016
GGAGACCUUACAAUACAACCUACUACCACA | 0.133 ± 0.015
GGAGACCUAUGAAUACCAACCUACUACCUCA | 0.00269 ± 0.0026
GGAGAGGAUACUAUAUCAACCUACUACCUCA | 0.107 ± 0.0098
GGAGACCUAUGAAUAUAACCUACUACCUCA | 0.0081 ± 0.0024
GGAGACCUAACUAUUGUACCUACUACCUCA | 0.00477 ± 0.0036
GGAGACGAUACUAUACAAGCUACAACCUCA | 0.211 ± 0.018
GGAGACCUAUCUAUACAACCUUCUACCACA | 0.00592 ± 0.0023
GGAGACCUUACUAUACUACCUACUACCACA | 0.173 ± 0.014
GGAGACCUAUGAUAUGUUGCUACUCCUCA | < 0.0001
GGAGACCUUAGUAUACAACCUACUAGCUCA | 0.00944 ± 0.0043
GGAGACGUUACUAUUCAACCUACUACCUCA | 0.168 ± 0.011
GGAGAGGAUACUAUACAACCUUCUACCUCA | 0.0114 ± 0.0024
